Source: PubChem BioAssay (Tox21)
Inconclusive results are not listed. Calls of active or inactive are those of the source. Unless noted, calls come from the whole dose curve.

Assays:
[1] = qHTS assay to identify small molecule agonists of the sonic hedgehog signaling (Shh) pathway (AID 1259368);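 note: NIH/3T3-derived 3T3Gli1-Luc cells carrying a stable Gli1-driven firefly luciferase reporter; series mostly up to about 92 µM; nearly all actives have a fitted effect of over 15% in size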
Method in brief: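 Stable NIH/3T3 Gli1-Luc reporter clone; 24 hr cpd exposure after a 4 hr settling period; luminescence endpoint.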

[2] = qHTS assay to identify small molecule antagonists of the sonic hedgehog signaling (Shh) pathway (AID 1259369); note: nearly all actives have a fitted effect of over 45% in size
Method in brief: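 Gli1 transcriptional reporter (firefly Luc) in NIH/3T3 background, conditioned-medium activated. 24hr exposure, luminescence endpoint.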

[3] = molecular target: Estrogen receptor beta (Homo sapiens) (UniProt Q92731); assay: qHTS assay to identify small molecule agonists of the estrogen receptor beta (ER-beta) signaling pathway (AID 1259377; active = well fitted activation curve with a large enough effect in the signal ratio in the repeat runs, not every such curve was filed as active; the % refers to the signal ratio)
Method in brief: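 ER-beta-UAS-bla HEK293T (GripTite) cells carrying a UAS-driven beta-lactamase reporter, in medium with 2% charcoal-stripped FBS, were exposed to compounds for 16 hr at 37C; LiveBLAzer B/G FRET substrate was then added and fluorescence read after 2 hours at room temperature.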

[4] = qHTS assay to identify small molecule antagonists of the estrogen receptor beta (ER-beta) signaling pathway - cell viability counter screen (AID 1259382; active = well fitted curve in the direction sought with a large enough effect in the repeat runs; an effect the other way counts as inactive or inconclusive; note: series mostly up to about 92 µM; nearly all actives have a fitted effect of over 55% in size)
Method in brief: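 HEK293T ER-beta-UAS-bla, 2% charcoal-stripped FBS; compounds + 1nM E2 16 hr 37C; CellTiter-Glo luminescence, 30 min RT.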

[5] = molecular target: Estrogen receptor (Homo sapiens) (UniProt P03372); assay: qHTS assay to identify small molecule agonists of the estrogen receptor alpha (ER-alpha) signaling pathway in the presence of an antagonist (AID 1259383); note: top concentration of the series differs between compounds; nearly all actives have a fitted effect of over 15% in size
Method in brief: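 ER-alpha agonism measured under antagonist challenge: 10.0nM ICI-182,780 (final) plus compound, 15 concentrations, 22hr, VM7Luc4E2 ERE-luciferase cells. Read by luminescence.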

[6] = qHTS assay to identify small molecule agonists or antagonists of the thyroid stimulating hormone receptor (TSHR) signaling pathway - wild type cell line counter screen (AID 1259384)
Method in brief: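 Wild-type HEK293 cells were plated 18 h at 37 C/5% CO2, pin-dosed with compound plus Ro20-1724 medium, held 30 min at room temperature, then given cAMP-d2 and anti-cAMP-cryptate; fluorescence was read after 1 h. Fifteen concentrations, triplicate.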

[7] = molecular target: Thyrotropin receptor (Homo sapiens) (UniProt P16473); assay: qHTS assay to identify small molecule antagonists of the thyroid stimulating hormone receptor (TSHR) signaling pathway (AID 1259385); note: nearly all actives have a fitted effect of over 20% in size
Method in brief: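 TSHR-HEK293 cells were plated and held 18 h at 37C/5% CO2, then given compound plus Ro20-1724 and stimulated with TSH at 1.5 ng/mL final. After 30 min at room temperature, cAMP was detected with cAMP-d2/anti-cAMP-cryptate (1 h) by fluorescence.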

[8] = qHTS assay to identify small molecule agonists of the estrogen receptor alpha (ER-alpha) signaling pathway in the presence of an antagonist - cell viability counter screen (AID 1259386; active = well fitted curve in the direction sought with a large enough effect in the repeat runs; an effect the other way counts as inactive or inconclusive;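 note: series mostly up to about 92 µM; cells exposed to compounds for 22 h at 37 °C before the viability read; nearly all actives have a fitted effect of over 30% in size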)
Method in brief: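 Steps: 5-day stripped-FBS culture; seed and incubate 24hr; add ICI-182,780 (10.0nM final); pin 15-point compound titration; incubate 22hr at 37C; add CellTiter-Fluor at 21hr; read fluorescence.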

[9] = molecular target: Progesterone receptor (Homo sapiens) (UniProt P06401); assay: qHTS assay to identify small molecule agonists of the progesterone receptor (PR) signaling pathway (AID 1346784); note: nearly all actives have a fitted effect of over 30% in size
Method in brief: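 PR-UAS-bla HEK 293T cells carrying a UAS-driven beta-lactamase reporter were seeded in medium with 2% charcoal-stripped FBS, preincubated 6 hr at 37C, then exposed to compounds in DMSO for 16 hr; agonism was read by LiveBLAzer B/G FRET fluorescence.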

[10] = molecular target: Progesterone receptor (Homo sapiens) (UniProt P06401); assay: qHTS assay to identify small molecule antagonists of the progesterone receptor (PR) signaling pathway (AID 1346795; active = well fitted inhibition curve with a large enough effect in the signal ratio in the repeat runs, not every such curve was filed as active; the % refers to the signal ratio)
Method in brief: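 PR-UAS-bla HEK293T cells carrying a UAS-driven beta-lactamase reporter were plated in medium with 2% charcoal-stripped FBS and rested 6 hr at 37C. Compounds were added with 1 nM R5020 (final) for 16 hr, then FRET substrate loaded 2 hr at room temperature.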

[11] = qHTS assay to identify small molecule antagonists of the progesterone receptor (PR) signaling pathway - cell viability counter screen (AID 1346798; active = well fitted curve in the direction sought with a large enough effect in the repeat runs; an effect the other way counts as inactive or inconclusive; note: series mostly up to about 92 µM; nearly all actives have a fitted effect of over 50% in size)
Method in brief: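 PR-UAS-bla HEK293T cells in medium with 2% charcoal-stripped FBS were treated with compounds plus R5020 for 16 hr at 37C. Cell viability was then read by CellTiter-Glo luminescence after 30 min at room temperature in the same wells.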

[12] = qHTS assay to identify small molecule agonists of the progesterone receptor (PR) signaling pathway - cell viability counter screen (AID 1346799); note: nearly all actives have a fitted effect of over 45% in size
Method in brief: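 PR-UAS-bla HEK293T cells, 3,000 per well in medium with 2% charcoal-stripped FBS, were preincubated 6 hr at 37C, then exposed to compounds for 16 hr; viability was read as CellTiter-Glo luminescence after 30 min at room temperature.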

[13] = qHTS assay to identify small molecule antagonists of the TGF-beta/Smad signaling pathway - cell viability counter screen (AID 1346824; active = well fitted curve in the direction sought with a large enough effect in the repeat runs; an effect the other way counts as inactive or inconclusive; note: nearly all actives have a fitted effect of over 50% in size)
Method in brief: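 SBE-bla HEK 293T cells were plated overnight at 37 C, then given compounds in DMSO plus TGF-beta1 (added as 0.25 ng/mL solution) for 5 hr. After the bla read, CellTiter-Glo was added to the same wells and luminescence read after 30 min at room temperature.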

[14] = qHTS assay to identify small molecule agonists of the TGF-beta/Smad signaling pathway - cell viability counter screen (AID 1346829; active = well fitted curve in the direction sought with a large enough effect in the repeat runs; an effect the other way counts as inactive or inconclusive; note: top concentration of the series differs between compounds; nearly all actives have a fitted effect of over 45% in size)
Method in brief: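 HEK 293T SBE-bla line, 5 hr compound exposure at 37 C, multiplexed CellTiter-Glo viability read by luminescence.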

[15] = molecular target: Thyrotropin-releasing hormone receptor (Homo sapiens) (UniProt P34981); assay: qHTS assay to identify small molecule antagonists of the thyrotropin-releasing hormone receptor (TRHR) signaling pathway (AID 1346877; active = well fitted inhibition curve with a large enough effect in the repeat runs, not every such curve was filed as active; note: series mostly up to about 51 µM)
Method in brief: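 Human TRHR in HEK293 cells; inhibition of the intracellular calcium rise triggered by 1 nM TRH was followed by fluorescence over 3 min. Compounds were run at 15 concentrations, three replicates each.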

[16] = molecular target: Estrogen receptor beta (Homo sapiens) (UniProt Q92731); assay: qHTS assay to identify small molecule antagonists of the estrogen receptor beta (ER-beta) signaling pathway (AID 1259378; active = well fitted inhibition curve with a large enough effect in the signal ratio in the repeat runs, not every such curve was filed as active; the % refers to the signal ratio)
Method in brief: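 ER-beta-UAS-bla HEK293T (GripTite) cells in 2% charcoal-stripped FBS medium were preincubated 6 hr at 37C, dosed with compound, then stimulated with 1 nM E2 (final) for 16 hr; beta-lactamase reporter read by B/G FRET fluorescence after 2 hr substrate loading.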

[17] = qHTS assay to identify small molecule agonists of the androgen receptor (AR) signaling pathway in the presence of an antagonist - cell viability counter screen (AID 1259379; active = well fitted curve in the direction sought with a large enough effect in the repeat runs; an effect the other way counts as inactive or inconclusive;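 note: MDA-kb2 human breast cancer cells carrying an MMTV luciferase reporter; series mostly up to about 92 µM; nearly all actives have a fitted effect of over 25% in size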)
Method in brief: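 Counter screen for cell viability run in parallel with the AR agonist-mode luciferase assay. MDA-kb2 cells were co-treated with nilutamide (3.0uM final) and compounds, then incubated 16 hr at 37C, and CellTiter-Fluor fluorescence was measured.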

[18] = qHTS assay to identify small molecule agonists of the estrogen receptor beta (ER-beta) signaling pathway - cell viability counter screen (AID 1259380; active = well fitted curve in the direction sought with a large enough effect in the repeat runs; an effect the other way counts as inactive or inconclusive; note: nearly all actives have a fitted effect of over 30% in size)
Method in brief: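 In this qHTS counter screen, HEK293T cells carrying an ER-beta/UAS beta-lactamase reporter, grown in 2% charcoal-stripped FBS, received compound for 16 hr; ATP-based CellTiter-Glo luminescence was then read after 30 min at room temperature.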

[19] = molecular target: Androgen receptor (Homo sapiens) (UniProt P10275); assay: qHTS assay to identify small molecule agonists of the androgen receptor (AR) signaling pathway in the presence of an antagonist (AID 1259381); note: nearly all actives have a fitted effect of over 15% in size
Method in brief: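 AR antagonist background: nilutamide 3.0uM final. Cell line: MDA-kb2, MMTV-driven luciferase, responsive to both AR and GR. Exposure 16hr, 37C, no CO2; ONE-Glo luminescence.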

[20] = qHTS assay to identify small molecule agonists of the TGF-beta/Smad signaling pathway (AID 1346859; active = well fitted activation curve with a large enough effect in the signal ratio in the repeat runs, not every such curve was filed as active; the % refers to the signal ratio; note: series mostly up to about 77 µM)
Method in brief: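 HEK 293T cells stably carrying a beta-lactamase reporter driven by the Smad binding element were seeded overnight, exposed to DMSO-dissolved compounds for 5 hr at 37 C, 5% CO2, then loaded with FRET substrate for 2 hr at room temperature.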

Measured: Potency

Chain of Thyrotropin receptor (Homo sapiens) (P16473 whole entry, looked up): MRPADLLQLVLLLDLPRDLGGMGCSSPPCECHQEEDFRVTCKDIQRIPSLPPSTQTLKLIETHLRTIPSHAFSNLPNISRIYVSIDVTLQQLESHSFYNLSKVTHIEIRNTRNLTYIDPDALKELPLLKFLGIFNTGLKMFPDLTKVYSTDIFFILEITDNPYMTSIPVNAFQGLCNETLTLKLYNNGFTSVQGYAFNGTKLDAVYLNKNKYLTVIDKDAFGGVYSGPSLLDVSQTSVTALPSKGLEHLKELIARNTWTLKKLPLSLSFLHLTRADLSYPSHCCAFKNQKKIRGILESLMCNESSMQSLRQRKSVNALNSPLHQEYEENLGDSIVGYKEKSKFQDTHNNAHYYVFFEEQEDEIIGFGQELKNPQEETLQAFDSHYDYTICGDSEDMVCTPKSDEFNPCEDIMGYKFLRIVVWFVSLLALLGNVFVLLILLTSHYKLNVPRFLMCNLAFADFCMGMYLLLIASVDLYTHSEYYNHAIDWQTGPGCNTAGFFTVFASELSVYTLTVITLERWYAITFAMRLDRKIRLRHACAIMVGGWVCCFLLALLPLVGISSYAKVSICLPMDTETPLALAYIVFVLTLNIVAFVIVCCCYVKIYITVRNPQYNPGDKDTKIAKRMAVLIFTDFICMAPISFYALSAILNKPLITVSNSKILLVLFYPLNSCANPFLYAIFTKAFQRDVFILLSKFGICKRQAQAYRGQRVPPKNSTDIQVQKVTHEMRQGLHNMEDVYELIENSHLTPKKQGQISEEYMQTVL
Chain of Progesterone receptor (Homo sapiens) (P06401 whole entry, looked up): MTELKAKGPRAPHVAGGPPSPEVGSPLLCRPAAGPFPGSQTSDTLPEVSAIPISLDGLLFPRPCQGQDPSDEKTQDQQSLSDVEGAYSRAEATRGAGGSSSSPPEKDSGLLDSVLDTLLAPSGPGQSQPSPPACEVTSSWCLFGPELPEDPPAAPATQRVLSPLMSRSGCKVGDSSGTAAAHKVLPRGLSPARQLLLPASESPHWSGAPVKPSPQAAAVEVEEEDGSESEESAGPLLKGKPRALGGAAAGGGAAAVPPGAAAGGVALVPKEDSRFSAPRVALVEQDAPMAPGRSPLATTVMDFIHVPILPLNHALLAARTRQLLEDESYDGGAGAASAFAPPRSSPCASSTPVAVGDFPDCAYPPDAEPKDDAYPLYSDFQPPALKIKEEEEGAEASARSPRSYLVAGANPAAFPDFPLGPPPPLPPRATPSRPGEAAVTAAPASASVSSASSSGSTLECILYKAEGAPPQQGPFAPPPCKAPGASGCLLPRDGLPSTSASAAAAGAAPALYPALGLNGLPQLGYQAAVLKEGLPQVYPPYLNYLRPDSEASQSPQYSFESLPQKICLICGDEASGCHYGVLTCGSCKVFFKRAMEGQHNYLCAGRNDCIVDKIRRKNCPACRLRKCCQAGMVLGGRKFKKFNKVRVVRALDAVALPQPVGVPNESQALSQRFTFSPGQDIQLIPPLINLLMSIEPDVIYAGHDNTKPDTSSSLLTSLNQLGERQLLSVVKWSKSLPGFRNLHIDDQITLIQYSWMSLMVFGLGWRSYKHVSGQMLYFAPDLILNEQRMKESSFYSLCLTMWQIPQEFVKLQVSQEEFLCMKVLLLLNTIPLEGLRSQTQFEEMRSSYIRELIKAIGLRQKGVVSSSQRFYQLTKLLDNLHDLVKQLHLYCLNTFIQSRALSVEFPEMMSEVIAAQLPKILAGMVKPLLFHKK
Chain of Thyrotropin-releasing hormone receptor (Homo sapiens) (P34981 whole entry, looked up): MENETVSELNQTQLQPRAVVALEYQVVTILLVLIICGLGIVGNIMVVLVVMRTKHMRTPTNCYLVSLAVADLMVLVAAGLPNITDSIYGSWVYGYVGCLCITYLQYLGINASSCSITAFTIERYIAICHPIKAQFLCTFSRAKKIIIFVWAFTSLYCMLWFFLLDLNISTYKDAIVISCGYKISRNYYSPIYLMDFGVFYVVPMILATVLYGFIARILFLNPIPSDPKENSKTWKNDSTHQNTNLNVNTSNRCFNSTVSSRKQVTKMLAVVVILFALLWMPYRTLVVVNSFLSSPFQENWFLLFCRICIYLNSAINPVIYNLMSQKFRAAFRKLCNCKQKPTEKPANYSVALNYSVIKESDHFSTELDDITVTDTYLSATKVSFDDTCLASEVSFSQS
Chain of Estrogen receptor beta (Homo sapiens) (Q92731 whole entry, looked up): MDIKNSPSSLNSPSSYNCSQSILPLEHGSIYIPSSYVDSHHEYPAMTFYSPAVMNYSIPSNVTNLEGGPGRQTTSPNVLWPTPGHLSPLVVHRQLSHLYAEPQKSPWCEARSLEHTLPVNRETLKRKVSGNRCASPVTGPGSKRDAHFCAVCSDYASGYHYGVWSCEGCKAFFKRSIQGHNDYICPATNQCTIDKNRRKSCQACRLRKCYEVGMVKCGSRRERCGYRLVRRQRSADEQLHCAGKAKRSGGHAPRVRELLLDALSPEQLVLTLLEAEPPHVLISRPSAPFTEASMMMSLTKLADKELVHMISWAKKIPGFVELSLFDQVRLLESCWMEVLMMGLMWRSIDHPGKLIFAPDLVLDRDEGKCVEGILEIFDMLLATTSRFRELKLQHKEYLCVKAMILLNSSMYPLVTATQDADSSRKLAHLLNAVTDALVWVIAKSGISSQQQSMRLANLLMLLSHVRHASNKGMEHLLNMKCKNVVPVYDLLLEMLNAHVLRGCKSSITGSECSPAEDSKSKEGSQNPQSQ
Chain of Estrogen receptor (Homo sapiens) (P03372 whole entry, looked up): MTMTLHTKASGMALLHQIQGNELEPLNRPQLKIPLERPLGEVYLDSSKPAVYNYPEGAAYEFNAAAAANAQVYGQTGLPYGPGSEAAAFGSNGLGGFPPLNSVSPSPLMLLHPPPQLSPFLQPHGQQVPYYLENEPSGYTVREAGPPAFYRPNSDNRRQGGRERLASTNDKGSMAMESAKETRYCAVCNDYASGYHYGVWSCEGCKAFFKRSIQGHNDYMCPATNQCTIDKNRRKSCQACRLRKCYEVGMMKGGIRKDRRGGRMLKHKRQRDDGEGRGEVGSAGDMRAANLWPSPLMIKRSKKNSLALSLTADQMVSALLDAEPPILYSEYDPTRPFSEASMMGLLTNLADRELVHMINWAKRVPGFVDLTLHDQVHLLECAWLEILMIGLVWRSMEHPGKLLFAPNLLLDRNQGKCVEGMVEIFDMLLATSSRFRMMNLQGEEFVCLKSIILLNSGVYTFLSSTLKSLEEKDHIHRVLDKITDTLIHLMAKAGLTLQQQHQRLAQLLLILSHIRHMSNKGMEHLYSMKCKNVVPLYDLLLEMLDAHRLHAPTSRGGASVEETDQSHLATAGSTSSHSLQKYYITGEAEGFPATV
Chain of Androgen receptor (Homo sapiens) (P10275 whole entry, looked up): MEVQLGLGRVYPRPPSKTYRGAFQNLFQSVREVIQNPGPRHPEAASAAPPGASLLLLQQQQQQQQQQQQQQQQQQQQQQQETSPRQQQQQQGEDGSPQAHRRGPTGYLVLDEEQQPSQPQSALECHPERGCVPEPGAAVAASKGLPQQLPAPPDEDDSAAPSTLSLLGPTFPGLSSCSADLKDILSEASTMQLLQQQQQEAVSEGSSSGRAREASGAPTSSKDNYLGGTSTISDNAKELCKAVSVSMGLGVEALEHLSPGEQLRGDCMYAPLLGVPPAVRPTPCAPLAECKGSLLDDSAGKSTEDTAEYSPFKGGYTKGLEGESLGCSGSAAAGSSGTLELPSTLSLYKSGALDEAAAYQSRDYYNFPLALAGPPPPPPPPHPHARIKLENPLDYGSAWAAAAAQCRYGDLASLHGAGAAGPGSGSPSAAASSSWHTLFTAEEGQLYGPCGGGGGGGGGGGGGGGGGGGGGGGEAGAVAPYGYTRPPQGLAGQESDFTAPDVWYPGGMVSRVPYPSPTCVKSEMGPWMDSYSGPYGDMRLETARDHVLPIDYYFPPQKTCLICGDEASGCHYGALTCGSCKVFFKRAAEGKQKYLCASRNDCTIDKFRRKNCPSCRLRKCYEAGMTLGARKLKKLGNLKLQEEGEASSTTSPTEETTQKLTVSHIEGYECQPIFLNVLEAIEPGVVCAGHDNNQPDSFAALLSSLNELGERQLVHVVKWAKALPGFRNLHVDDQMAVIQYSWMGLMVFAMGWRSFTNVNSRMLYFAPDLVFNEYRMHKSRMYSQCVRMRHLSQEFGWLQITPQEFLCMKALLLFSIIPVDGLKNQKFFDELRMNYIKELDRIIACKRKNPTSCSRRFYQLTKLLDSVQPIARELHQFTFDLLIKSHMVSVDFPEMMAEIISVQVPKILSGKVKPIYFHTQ

CCCN1C[C@H](CSC)C[C@@H]2c3cccc4[nH]cc(c34)C[C@H]21
not listed: [16] | [17] | [18] | [19] | [20]
inactive: all other assays above

COCCc1ccc(OCC2CO2)cc1 (stereo unspecified)
not listed: [3] | [20]
inactive: all other assays above

O=C(/N=N/C(=O)OCc1ccccc1)OCc1ccccc1
not listed: [8] | [10] | [13] | [18] | [19]
inactive: all other assays above

O=S(=O)(O)c1cc(O)c2ccc(Nc3ccccc3)cc2c1
not listed: [6] | [7] | [8] | [18] | [19]
inactive: all other assays above

CCCC/C=C\CCCCCCCCCC=O
not listed: [5] | [9] | [10] | [19]
inactive: all other assays above

CC(C)N(c1ccccc1)C(C)C
not listed: [4] | [7] | [15] | [17] | [19]
inactive: all other assays above

NS(=O)(=O)c1ccc(NC(=O)CCC(=O)O)cc1
not listed: [15] | [17] | [19]
inactive: all other assays above

CC(CN)CC(C)(C)CCN (stereo unspecified)
not listed: [4] | [5] | [8] | [12] | [19]
inactive: all other assays above
